From PubChem BioAssay (NCI) come the findings set out here.

About 79,000 compounds went through this panel and 15% of them were active in at least one assay; those are over-represented in the sample as a whole. A number with no mark means an inactive call. Rule as the data show it: active = growth inhibition above about 70%; inactive = the rest.

A short description of this assay: NCI Yeast Anticancer Drug Screen. Data for the cln2 rad14 strain (AID 165).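 Also: 0% = growth equal to vehicle treated cultures.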 The settings on record: S. cerevisiae cln2 rad14 strain, at 50.0 µM, active compounds read high. The method, boiled down:
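Test compounds were added to cln2 rad14 yeast cultures; inhibition of growth was then determined by comparison with vehicle treatment.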
As for `CCCc1nc2ccc(C)cc2[nH]1`, the growth inhibition is -11.3%.

As for `COc1cc(C2C3=C(COC3=O)OC(C)(C)Oc3cc4c(cc32)OCO4)cc(OC)c1O` (stereo not given), the growth inhibition was -28.7%.

`O=C(O)C(CCOc1ccccc1)(CCc1ccccc1)C(=O)O`: the growth inhibition is -58.5%.

With `COC(=O)c1c(C(=O)Nc2ccccc2)c(-c2ccccc2)n(NC(N)=O)c1C`, the growth inhibition is -17.4%.

In the case of `CC(=O)Nc1ccc(/C=C2\SC(=S)N(/C=C3/C(=O)N(c4ccccc4)N=C3C)C2=O)cc1`, the growth inhibition is 7%.

On to `CC(=O)N1C(Nc2ccccc2)CCN1c1ccccc1` (stereo not given), for which the growth inhibition was 10.9%.

With `COC1OC(CO)C(O)C(NC(=O)OCc2ccccc2)C1O` (stereo not given), the growth inhibition is -46.1%.

Take `CN=C(N)SCCCSC(N)=NC`: the growth inhibition was 30.7%.

Turning to `CC(=O)NCS(=O)(=O)O`, the growth inhibition is -34%.

As for `Cc1ccc(/C=C/c2cc(/C=C/c3ccc(C)cc3)c([N+](=O)[O-])cc2[N+](=O)[O-])cc1`, the growth inhibition was -61.8%.

Consider `C1=C2CCc3ccc(o3)CCC(=C1)O2`, for which the growth inhibition is -23.7%.

With `COc1cc2c(cc1OC)C1=Cc3cc(OC)c(OC)cc3C(C)N1C=C2` (stereo not given), the growth inhibition is -18.6%.

For `O=C(O)CC(c1ccccc1)C(CC(=O)O)c1ccccc1.[NH-]C1CCCCC1[NH-].[Pt+2]` (stereo not given), the growth inhibition was -5.55%.

On to `Nc1cccc2c(=O)[nH][nH]c(=O)c12`, for which the growth inhibition was 9.95%.

Turning to `N#C/C(=C/c1ccc[nH]1)C(=O)O`, the growth inhibition is -1%.

As for `CCOC(=O)c1ccc(NC(=S)NCc2cccnc2)cc1`, the growth inhibition was 4.95%.

Regarding `COC1OC(CO)C(O)C1O` (stereo not given), the growth inhibition is -44.4%.

For `C=C1C(=O)OC2/C=C(/CO)C3(O)CC(O)C(C)(CC(OC(=O)/C(C)=C/C)C12)O3` (stereo not given), the growth inhibition is 17.4%.

Turning to `CCOC(=O)C(C(=O)OCC)c1cnc2ccccc2c1Cl`, the growth inhibition is -40.5%.

As to `CCCCNC(=O)NCCCC`, the growth inhibition was -4.5%.

With `CC(C)(O)C#Cc1ccccc1`, the growth inhibition was -24.8%.

In the case of `CC(C)(C)CC(C)(C)c1cc2c(O)c(c1)Cc1cc(C(C)(C)CC(C)(C)C)cc(c1O)Cc1cc(C(C)(C)CC(C)(C)C)cc(c1O)Cc1cc(C(C)(C)CC(C)(C)C)cc(c1O)Cc1cc(C(C)(C)CC(C)(C)C)cc(c1O)C2`, the growth inhibition was 31.4%.

As to `Cc1c(Cl)cccc1NC(=O)Nc1ccccc1F`, the growth inhibition was 19.2%.

Turning to `CCCC(=O)Oc1ccc(C(C)(C)C)cc1`, the growth inhibition was 10.8%.

Take `Cc1ccc(NC(=O)Oc2ccccn2)cc1`: the growth inhibition was -4.4%.

Consider `CCNC(=O)NC(=O)C(C)(C)Oc1ccc(Cl)cc1`, for which the growth inhibition was 12.5%.

`COc1cc(C(=O)n2ncc(C(C)=O)c2C)cc(OC)c1OC`: the growth inhibition was 10.9%.

Turning to `CCCCCCCCCC[C@@H](OC(C)=O)[C@@H]1CC[C@@H]([C@@H]2CC[C@@H]([C@@H](O)CC#C/C=C/CCCCCCC[C@@]3(Sc4ccccc4)C[C@H](C)OC3=O)O2)O1`, the growth inhibition was 4.25%.

Regarding `CCOC(=O)CC1NC(=O)CNC1=O` (stereo not given), the growth inhibition is -5%.

`O=[N+]([O-])c1cc2c(c3nonc13)OCCCCO2`: the growth inhibition is 23.2%.

In the case of `Cc1cc(Cl)ccc1NC(N)=O`, the growth inhibition was 22.4%.

Turning to `CCN(CC)CC1CCCCCCCCCCC1=O` (stereo not given), the growth inhibition is 17.4%.

With `O=C(O)Cc1ccc(N2N=C(c3ccccc3)CC2=O)cc1`, the growth inhibition is 35%.

Turning to `CC(C)(C)[Si](C)(C)OCC1CCC(n2cnc3c(N)ncnc32)O1` (stereo not given), the growth inhibition is -4.7%.

`Cc1ccc(S(=O)(=O)/C(C#N)=C\N2CC(=O)NC2=S)cc1`: the growth inhibition is -10.3%.

Regarding `NC(=S)N/C=C\c1nc2ccccc2[nH]c1=O`, the growth inhibition is -21.8%.

`COC(=O)C(CC(=O)[C@H]1CC[C@H]2[C@@H]3CC=C4C[C@@H](OC(C)=O)CC[C@]4(C)[C@H]3CC[C@]12C)OC(C)=O` (stereo not given in full): the growth inhibition was 28.9%.

In the case of `COc1ccc(/C(=N\NC(=O)C(N)=O)C(c2ccc(OC)cc2)C2(O)C(=O)Nc3c(Cl)cccc32)cc1` (stereo not given), the growth inhibition was 32.5%.

In the case of `COc1c2occc2c(Br)c2ccc(=O)oc12`, the growth inhibition was 7.45%.

`COc1ccc(/C=N/NC(=O)NCCNCCO)cc1`: the growth inhibition is -13.7%.
